Tau ThT inhib: tau fibrillization inhibition (ThT binding); recombinant tau K18 P301L, heparin-induced fibrillization, ThT fluorescence; Potency, µM (top dose mostly 57.4 µM), for inactives: at the top dose activity, negative = inhibition, usual class: inhibitors; hit rate 2.1% among 270,000; AID 1460; note: nearly all actives have a fitted effect of over 55% in size
Target sequence (P10636 561-689 P618L limits assumed): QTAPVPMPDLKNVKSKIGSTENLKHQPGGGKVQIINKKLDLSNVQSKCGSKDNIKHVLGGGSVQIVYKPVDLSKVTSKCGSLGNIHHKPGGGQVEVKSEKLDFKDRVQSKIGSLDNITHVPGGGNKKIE
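Heparin-induced fibrillization of the P301L-mutant K18 repeat-domain fragment of human tau was followed by ThT binding in quantitative high-throughput format.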
Tau fibril FP: blocks human tau fibril formation measured by polarization; P10636; K18 P301L tau heparin fibrillization, Alexa594 FP, 6 h; Potency, µM (doses to about 57.7 µM), for the others: at the top dose activity, negative = inhibition, most hits filed as inhibitors; hit rate 0.39% among 280,000; AID 1468; note: nearly all actives have a fitted effect of over 55% in size
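Compound effects on tau fibrillization are measured by Alexa 594 fluorescence polarization (ex 555, em 632 nm). K18 P301L tau is used at 15 uM with 0.24 uM labeled tracer, and 20 uM heparin induces aggregation over 6 hr at 37 C.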
NPSR antagonist: blocks cAMP signaling of the human neuropeptide S receptor; Q6W5P4; CHO-NPSR cells, cAMP TR-FRET, antagonist mode; Potency, µM (doses to about 38.3 µM), for the others: at the highest dose activity change, negative = inhibition, actives largely listed as inhibitors; hit rate 1% among 220,000; AID 1461; note: nearly all actives have a fitted effect of over 50% in size
Target sequence (Q6W5P4 whole entry, looked up): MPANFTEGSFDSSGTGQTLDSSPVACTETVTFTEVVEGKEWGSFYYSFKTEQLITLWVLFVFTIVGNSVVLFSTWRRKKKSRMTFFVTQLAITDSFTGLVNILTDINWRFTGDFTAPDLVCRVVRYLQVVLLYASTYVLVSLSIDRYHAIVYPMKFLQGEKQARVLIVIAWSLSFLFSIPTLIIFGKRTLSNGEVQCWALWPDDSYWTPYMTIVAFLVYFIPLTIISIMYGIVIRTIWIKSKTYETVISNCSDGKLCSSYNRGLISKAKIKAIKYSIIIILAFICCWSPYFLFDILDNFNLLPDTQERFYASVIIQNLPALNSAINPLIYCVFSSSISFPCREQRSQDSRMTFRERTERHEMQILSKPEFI
ALDH1A1 inh: inhibitors of human aldehyde dehydrogenase 1A1; Purified ALDH1A1, NADH fluorescence, propionaldehyde substrate; Potency, µM (doses to about 75.3 µM), without a hit: at the highest dose activity, negative = inhibition, most hits filed as inhibitors; hit rate 7.3% among 220,000; active = well fitted inhibition curve with a large enough effect, not every such curve was filed as active; inconclusive = small, poorly fitted or top-dose-only effect, or another doubt; inactive = no such curve, though single readings can be large or run the other way;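 note: plate controls were no enzyme wells and a reference inhibitor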
HPGD block: inhibitors of human 15-hydroxyprostaglandin dehydrogenase (HPGD); P15428; purified HPGD, NADH fluorescence kinetic, PGE2 substrate; Potency, µM, for the others: at the top dose activity change, negative = inhibition, most hits filed as inhibitors; hit rate 4.3% among 150,000; active = well fitted inhibition curve with a large enough effect, not every such curve was filed as active; inconclusive = small, poorly fitted or top-dose-only effect, or another doubt; inactive = no such curve, though single readings can be large or run the other way
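NADH formation kinetics: reaction with 30 uM PGE2 and 1 mM NAD+ (final), 20 nM enzyme, Tris-HCl pH 8 with Tween 20, after 15 min compound preincubation at room temperature. Fluorescence change, last versus first of five reads.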
Tau fluor counter: counter-screen for tau fibril formation inhibitors; tau K18 P301L Alexa594 fluorescence, heparin fibrillization; Potency, µM (highest dose often 57.7 µM), for the others: at the top dose activity change, negative = decrease; hit rate 0.93% among 280,000; AID 1463; note: nearly all actives have a fitted effect of over 55% in size
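Human tau K18 P301L (15 uM unlabeled, 0.24 uM Alexa 594-labeled) in 100 mM sodium acetate pH 7 with 20 uM heparin, 6 hr at 37 C. ThT 30 uM added, 1 hr ambient; Alexa 594 FP and total fluorescence read at 555/632 nm.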
Active calls of the source: *; ? = inconclusive; . = no result shown; [ ] = remark or other dose. Only some compounds are listed: those with a hit (about 9.5% of all), similar ones and a draw of the others. Unless noted, calls come from the whole dose curve; as a rule, active = well fitted curve in the direction sought with a large enough effect; inconclusive = small, poorly fitted or top-dose-only effect, or another doubt; inactive = no such curve, though single readings can be large; an effect the other way counts as inactive or inconclusive. Unless noted, % is set by controls: 0 for no effect and ±100 for the full control effect; potency is the fitted concentration of half-maximal effect.

SMILES | Tau ThT inhib | Tau fibril FP | NPSR antagonist | ALDH1A1 inh | HPGD block | Tau fluor counter
O=C1OC(/C=C/c2ccccc2)=NC/1=C\c1cccnc1 | -1% | 3% | -5% | 5% | . | 2%
CC(C)c1ccc(/C=C/C(=O)Nc2ccc(CN3CCOCC3)cc2)cc1 | 7% | 4% | 25% | ? | . | ?
CC(C)CCNC(=O)c1ccc(CSCc2cccc(F)c2)o1 | -19% | 5% | -13%[46.1 µM] | ? | 14µM* | -10%
CCc1ccc(NSc2ccccc2[N+](=O)[O-])cc1 | ? | 2% | -5%[46.1 µM] | ? | 0% | 14µM*[quencher]
CC(/C=N/NC(=O)Cc1cccn1C)=C\c1ccco1 | 28µM* | ? | -5%[46.1 µM] | 14µM* | ? | -22%
Cc1cc(OC(=O)c2c(C)cc(O)cc2O)cc(O)c1C(=O)O | -12% | 0% | . | -13% | 16µM* | -13%
CCCOc1ccc(C(=O)CCNc2ccc(C)c(Cl)c2)cc1 | -21% | 16% | -7%[46.1 µM] | 18µM* | -5% | -7%
CCCCCc1ccc(-c2ccc(Br)cc2)nc1 | -10% | 0% | . | . | . | -6%
Cc1cc2n(n1)SC(Nc1ccccc1)N2 (stereo unspecified) | -4% | -8% | -6%[46.1 µM] | 25µM* | -15% | -5%
CCOc1ccc(NC(=O)CSc2nc3[nH]ncc3c(=O)n2-c2ccccc2OC)cc1 | ? | -1% | 15% | 8.9µM* | -9% | ?
Oc1ccc(/C=N/NC(=S)Nc2cccnc2)c(O)c1O | 1.6µM* | 2µM* | -9% | . | . | 11µM*[quencher]
COc1ccc(CCNC(=O)Cn2c(=O)c3cccn3c3ccccc32)cc1OC | -6% | 14µM* | . | . | . | ?
Cc1ccc(N=Nc2c(O)ccc3n[nH]nc23)cc1 | 3.5µM* | 8% | 53% | ? | . | ?
Cc1cccc2c1[nH]c1nc(N/N=C\c3ccco3)nnc12 | 6.3µM* | -7% | ? | -16% | -7% | -28%
COC(=O)c1c(N2C(=O)CC(Sc3ccccc3C(=O)O)C2=O)sc(C)c1C (stereo unspecified) | -4% | -4% | -41% | -1% | . | -13%
CC1CCCN(C(=O)Cc2ccc(F)cc2)C1 (stereo unspecified) | -8% | 4% | -4%[46.1 µM] | ? | -25% | 0%
CC(=O)c1ccc(N2CCN(C(=O)c3cc4c(s3)CCCC4)CC2)cc1 | ? | 2% | -43% | 22µM* | . | 0%
C=C(C)C(O)/C=C/c1ccc(OC)cc1 (stereo unspecified) | ? | 0%[11.6 µM] | . | ? | . | -13%[11.6 µM]
COc1ccc(NC(=O)N(Cc2nnc3n2CCCCC3)c2ccc(OC)c(Cl)c2)cc1 | -6% | 2% | . | . | . | -3%
COc1ccccc1OCc1nnc(-c2ccccc2)o1 | -8% | -7% | . | . | . | -16%
COc1cc(C(=O)NCC(c2cccnc2)N2CCc3ccccc32)cc(OC)c1OC (stereo unspecified) | -3% | -9% | . | . | . | -22%
Cc1c(C)c2c(c(C)c1O)CCC(C)(COc1ccc(Cc3sc(=O)[nH]c3O)cc1)O2 (stereo unspecified) | ? | ? | . | 8% | -8% | ?
COC(=O)c1ccc(C)cc1 | . | . | . | -10% | -8% | .
CCCCCCC(=O)OCC(=O)c1ccc2c(c1)NC(=O)CO2 | -7% | -8% | 0% | 3.5µM* | . | -5%
CCCCCCC(=O)N/N=C/Cc1ccccc1 | 8% | 2% | -2%[46.1 µM] | 13µM* | -21% | 0%
SMILES | Tau ThT inhib | Tau fibril FP | NPSR antagonist | ALDH1A1 inh | HPGD block | Tau fluor counter
CC(C)(C)n1nnnc1CN(Cc1ccc(F)cc1)Cc1ccco1 | -8% | 11% | -20%[46.1 µM] | 14µM* | -1% | -10%
CCn1c(CNC(=O)Cc2ccc(OC)cc2)nnc1SCCOc1ccccc1 | -17% | 9% | 6%[46.1 µM] | -1% | -4% | -17%
COc1ccccc1NS(=O)(=O)c1cccc(NC(=O)c2[nH]c(C)c(C(C)=O)c2C)c1 | 9% | ? | -10% | . | . | ?
O=C(NCc1ccccc1)c1ccc(OC2CSC2)cc1 | 0% | 0% | -14%[46.1 µM] | 3% | -18% | -2%
CC(=O)N(C1=C(N2CCOCC2)C(=O)c2ccccc2C1=O)c1ccc(C(=O)O)cc1 | 14µM* | ? | -7%[7.67 µM] | . | . | 18µM*[quencher]
COc1cc2cccc(OC)c(=O)c2c(O)c1OC | ? | 7% | -7% | 9% | -1% | -3%
CSc1ccccc1C(=O)C1CCCN(C(=O)c2cc(C(C)C)no2)C1 (stereo unspecified) | -13% | 11%[2.34 µM] | 4% | 18µM* | . | 21%[2.34 µM]
O=S(=O)(c1ccccc1)N1CCN(C(=S)NCc2ccccc2)CC1 | -4% | -13% | -33% | ? | . | -19%
CO[C@@H]1/C=C\CC(=O)N2CCC[C@@H]2C(=O)OC[C@H](C)C(=O)OC[C@H]1C | -7%[11.5 µM] | -1%[11.6 µM] | . | 10%[13.5 µM] | . | -8%[11.6 µM]
Cc1ccccc1OCC(O)Cn1c(SC(C)C)nc2c1c(=O)[nH]c(=O)n2C (stereo unspecified) | ? | -13% | -3%[7.67 µM] | 7.1µM* | 14µM* | -20%
O=C(O)[C@H](C1NCCS1)N1C(=O)c2ccccc2C1=O (stereo partly specified) | . | . | . | -1%[13.5 µM] | -9% | .
CCn1c(N)c(C(=O)Nc2ccccc2C(=O)OC)sc1=S | -18% | -7% | -17%[46.1 µM] | 28µM* | 25µM* | ?
c1ccc(CSc2nnnn2-c2ccccc2)cc1 | -7% | -12% | -9%[46.1 µM] | ? | -20% | -16%
CC(C)OCCCNc1ncnc2sc3c(c12)CCCC3 | -9% | 3% | . | . | . | -7%
O=C(CCN1C(=O)C2C3C=CC(C3)C2C1=O)N1CCN(c2ccccn2)CC1 (stereo unspecified) | -6% | -5% | 0%[46.1 µM] | ? | ? | -5%
Cn1c(=O)c2c(nc(CN3CCOCC3)n2CCc2ccccc2)n(C)c1=O | -10% | -5% | -25%[46.1 µM] | 7.1µM* | -5% | -8%
CCOC(=O)C1=C(N)N(c2cc(S(=O)(=O)N3CCOCC3)ccc2Cl)C(=O)C1 | -22% | 2% | -1% | 14µM* | . | -10%
Cc1ncoc1C(=O)Nc1nccs1 | ? | 2% | 7%[46.1 µM] | -7% | . | -12%
CC(=O)C[C@H](O)[C@@H](NC(=O)OC(C)(C)C)C(C)C | -3%[11.5 µM] | 2%[11.6 µM] | . | -5%[13.5 µM] | . | -4%[11.6 µM]
CC1(C)c2ssc(=S)c2-c2ccccc2N1C(=O)c1ccco1 | ? | -2% | -28%[46.1 µM] | 0% | -9% | -27%
O=S(=O)(Nc1cc(F)ccc1F)c1ccc2[nH]c3c(c2c1)CCCCC3 | -8% | ? | . | . | . | 13µM*[quencher]
COc1cc(NC(=O)Cn2nc(C(F)(F)F)c3c2CCCC3)cc(OC)c1OC | -9% | -1% | -12%[46.1 µM] | -1% | -4% | ?
O=C(N1CCOCC1)N1CCC(NC(=O)C23CC4CC(CC(C4)C2)C3)CC1 | 1% | -10% | 17%[46.1 µM] | 0% | -16% | -1%
